Compounds with a hit are over-represented: about 32% of the library has one in this group of screens.
CYP2C19 inh: inhibitors of human CYP2C19 | P33261 | CYP2C19 Supersomes, luciferin-H EGE luminescence, 30 min | inhibition, % at 5 µM | 21% of 96,000 active | AID 778;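 active = CYP2C19 inhibition above a set limit at 5 µM in the primary screen, cut at about 50% in these data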
Target sequence (P33261 whole entry, looked up): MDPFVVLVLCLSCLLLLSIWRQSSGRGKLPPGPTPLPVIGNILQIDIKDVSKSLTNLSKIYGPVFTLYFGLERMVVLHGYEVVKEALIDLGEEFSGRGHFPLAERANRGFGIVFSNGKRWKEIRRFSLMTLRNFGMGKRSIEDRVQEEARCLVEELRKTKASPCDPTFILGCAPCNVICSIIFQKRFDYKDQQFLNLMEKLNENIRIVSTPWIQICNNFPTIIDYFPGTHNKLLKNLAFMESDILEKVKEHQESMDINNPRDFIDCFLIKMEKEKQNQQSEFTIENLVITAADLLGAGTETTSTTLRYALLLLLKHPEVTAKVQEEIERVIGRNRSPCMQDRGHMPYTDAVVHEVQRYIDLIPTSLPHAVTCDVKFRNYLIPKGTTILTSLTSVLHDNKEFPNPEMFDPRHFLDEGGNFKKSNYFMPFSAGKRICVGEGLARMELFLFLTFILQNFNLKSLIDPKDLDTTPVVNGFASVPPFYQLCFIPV
PostGolgi yeast: growth inhibition of a yeast mutant, post-Golgi transport screen | post-Golgi transport phenotypic cell assay | AID 739 | 0.9% of 98,000 active | inhibition, % at 10 µM;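 also: yeast cells grown in 1536-well plates; yeast grown about 18 h at 30C before absorbance read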
CYP2C19 act: increases human CYP2C19 enzyme activity; P33261; recombinant CYP2C19, luciferin-H EGE luminescence; stronger effect = higher value; 0 = fully inhibited enzyme, 1 = untreated enzyme; activation factor at 5 µM; 96,000 tested, under 10 active;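 active = activation factor of at least 2 at 5 µM in the primary screen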
PostGolgi ctrl: yeast control strain growth, post-Golgi counter-screen; efflux-deficient yeast background strain, growth absorbance A615, 16 h; 5% of 98,000 active; inhibition, % at 10 µM
CYP2C9 act: CYP2C9 (human) activation; P11712; recombinant CYP2C9, luciferin-H conversion, luminescence; stronger effect = higher value; factor 1 = untreated enzyme, 0 = blocked; activation factor at 5 µM; 1.4% of 96,000 active; AID 1024;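 active = activation factor of 2 or more for CYP2C9 at a 5 µM dose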
CYP2C9 inh: inhibitors of human CYP2C9; inhibition, % at 5 µM; CYP2C9 Supersomes, luciferin-H conversion, luminescence; 20% of 96,000 active; P11712;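 active = blocking of liver enzyme CYP2C9 beyond about 50% at 5 µM, limit read from the data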
Numbers stand for hits; – = inactive; · = no result shown. Rule as the data show it, unless noted: active = inhibition above about 30%; inactive = the rest.

SMILES	CYP2C19 inh	PostGolgi yeast	CYP2C19 act	PostGolgi ctrl	CYP2C9 act	CYP2C9 inh
Nc1nc2n(n1)C(c1cccs1)CC(c1ccc(Br)cc1)N2 (configuration not stated)	66	–	–	–	–	–
CCCSc1nc(N2CCOCC2)c2c(c1C#N)CC(C)(C)SC2	–	–	–	–	–	66.5
COc1ccc(C/C(O)=C(\C#N)c2nc3ccccc3[nH]2)cc1OC	–	–	–	–	–	50
CN1CCCCc2c1[nH]c1ccccc1c2=O	–	–	–	–	–	–
O=c1cc(NC2CCCCCC2)[nH]c(=O)[nH]1	–	–	–	–	–	–
O=C(NCC1CCS(=O)(=O)C1)Oc1ccccc1 (configuration not stated)	–	–	–	–	–	–
O=C(COC(=O)c1ccccc1F)c1ccc(-n2nncc2-c2ccco2)cc1	–	–	–	–	–	–
CCOc1ccccc1N1CC(O)=C(c2nc3ccccc3s2)C1=N	59	–	–	–	–	58
O=C(CCn1c(=O)c2sccc2n(CC(=O)OCc2ccccc2)c1=O)NCc1ccco1	–	–	–	–	–	58
O=C(NCc1ccco1)C1CCC(CNS(=O)(=O)c2cccc3cccnc23)CC1 (configuration not stated)	–	–	–	–	–	–
Fc1ccccc1Cn1nnc2c(-n3ccnc3)ncnc21	99	–	–	–	–	91
O=C(Cn1nnc(-c2cccc(C(F)(F)F)c2)n1)N1CCOCC1	–	–	–	–	3.3	–
O=C(CCNS(=O)(=O)c1ccc(Cl)cc1)NCc1ccccn1	–	–	–	–	–	–
N#Cc1cc(C(=O)c2cc(Br)ccc2O)cn(C2CC2)c1=O	51	–	–	–	–	–
CCOc1ccc(OCC)c(NC(=O)CCn2cccc2)c1	–	–	–	–	–	–
Cc1cc(C)nc(SCC(=O)Nc2ccc(N3CCOCC3)c(Cl)c2)n1	–	–	–	–	–	52
Cc1ccc(C)c2c3c([nH]c12)-c1nonc1CC3	–	–	–	–	–	–
COc1ccc(C(=O)N2CCCC(c3nc(-c4cc(OC)c(OC)c(OC)c4)no3)C2)cc1 (configuration not stated)	–	–	–	–	–	66
CS(=O)(=O)N(Cc1cc2ccccc2[nH]c1=O)C1CCCCC1	–	–	–	–	–	–
O=C(N/N=C\c1cn(-c2ccccc2)nc1-c1ccccc1)c1ccc2c(c1)OCO2	54	–	–	34	–	65
CN(C)c1ccc(/C=C2\SC(=S)N(Nc3ncc(C(F)(F)F)cc3Cl)C2=O)cc1	–	–	–	–	–	–
Cc1c(NC(=O)c2ccco2)cccc1-c1nc2cccnc2s1	–	–	–	–	–	–
c1ccc(C(c2nnnn2C2CCCC2)N2CCCCCC2)nc1 (configuration not stated)	52	–	–	–	–	–
Cc1cc(NC(=O)CSc2nnc(-c3ccc4c(c3)OCCO4)o2)no1	–	–	–	–	–	–
COc1ccc(CCn2c(C)cc3c(c2=O)C(c2ccncc2)C(C#N)=C(N)O3)cc1OC (configuration not stated)	83	–	–	–	–	79
SMILES	CYP2C19 inh	PostGolgi yeast	CYP2C19 act	PostGolgi ctrl	CYP2C9 act	CYP2C9 inh
O=C(c1ccccc1)c1nn(-c2ccc(Cl)cc2)c(=O)cc1C(F)(F)F	75	–	–	–	–	53
CCN(C(=O)c1cc2cc(OC)ccc2oc1=O)c1cccc(C)c1	56	–	–	–	–	51
O=C(Nc1ccc(S(=O)(=O)N2CCCC2)cc1)C1COc2ccccc2O1 (configuration not stated)	·	–	·	–	·	·
O=C(Nc1ccc2c(c1)OCCO2)c1cc(-n2cnnc2)ccc1Cl	–	–	–	–	–	–
CCN(CC)C(NC(=O)c1ccccc1)C(=O)c1ccccc1 (configuration not stated)	60	–	–	–	–	62
CCCOc1cccc(C(=O)Nc2cc(NC(=O)c3ccco3)ccc2OC)c1	71	–	–	41	–	–
COc1ccc(OC)c(N(CC(=O)NCc2ccncc2)S(C)(=O)=O)c1	78	–	–	–	–	52
CC(C)(C)Nc1nc(NN)nc(NC(C)(C)C)n1	–	–	–	–	–	–
Cc1ccc(NC(=O)CCC(=O)OCCCC(F)(F)C(F)(F)F)cc1	–	–	–	–	–	–
Cc1nc(-c2ccccc2)sc1C(N)=O	–	–	–	–	–	–
O=C(c1ccc(F)cc1)N1C2CCC1CC(O)(c1ccccc1F)C2 (configuration not stated)	52.7	–	–	–	–	–
